Experimental data published in PubChem BioAssay AID1117319 (Southern Research Institute, 2015).
Where “and” joins values, the source holds several entries; their conditions need not be identical. Equal entries are not always repeated. Out of some 260,000 compounds screened, about 1,500 (0.58%) were called active. Another 5% or so got no clear call; they are omitted.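 How the source made its calls: active means inhibition above a set limit at one or more doses, reproduced on every date tested; inconclusive means results disagree between test dates, or hit never tested in dose response; inactive means the rest.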 The list is a sample of the results. Results with a measured potency or affinity are listed apart.

Molecular target: Virion infectivity factor (Human immunodeficiency virus type 1 group M subtype B (isolate BH10)) + Virion infectivity factor (Human immunodeficiency virus type 1 group M subtype B (isolate BRU/LAI)) + Virion infectivity factor (Human immunodeficiency virus type 1 group M subtype B (isolate PCV12)) + Virion infectivity factor (Human immunodeficiency virus type 1 group M subtype B (isolate HXB2)) + DNA dC->dU-editing enzyme APOBEC-3G (Homo sapiens) (UniProt P69720+P69721+P69722+P69723+Q9HC16)
Experiment: inhibitors of Vif binding to APOBEC3G peptide, primary screen, biochemical, TR-FRET, GST-Vif 1-94, biotin-A3G peptide, dose response retest (AID 1117319);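 further: Vif residues 1-94 fused to GST binding biotinylated APOBEC3G peptide 110-148; 0% = full assay without inhibitor and 100% = GST in place of GST-Vif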
Details: hits give high values

inhibition, inactive:
O=C(/C=C/c1ccco1)NC(=S)Nc1cc(C(F)(F)F)ccc1N1CCOCC1 31.6%
CC(C)C(=O)N1CCN(c2ccccc2NC(=S)NC(=O)/C=C/c2ccco2)CC1 4.53%
Cc1ccc(Sc2ccc(/C=C3/C(=O)NN(c4ccccc4)C3=O)o2)cc1 22.1%
CS(=O)(=O)N(CCC#N)Cc1ccc(C=O)o1 -8.77%
CS(=O)(=O)N(CCC#N)Cc1ccc(/C=C2\C(=O)Nc3ccccc32)o1 -11%
CS(=O)(=O)N(CCC#N)Cc1ccco1 0.4%
COc1cc2c(cc1OC)CN(C(=O)c1cc3ccccc3oc1=O)CC2 1.51%
Cc1ccc(S(=O)(=O)N2CCC[C@H]2C(=O)OCCN2C(=O)c3ccccc3C2=O)cc1 -7.91%
COC(=O)CN(C(=S)Nc1ccccc1)C1CC(=O)N(c2ccc(OC)cc2)C1=O (configuration not stated) -1.92%
Cc1cccc(NC(=O)C2CC(=O)NC(Nc3nc4ccccc4s3)=N2)c1 (configuration not stated) 11.6%
O=C(COc1ccccc1)N1CCN(C(=O)c2cccs2)CC1 17.7%
C=CCc1cc(/C=C/c2nc(O)c([N+](=O)[O-])c(=O)[nH]2)cc(OC)c1O 15%
Cc1cccc(NC(=S)NC(=O)C(c2ccccc2)c2ccccc2)n1 -6.56%
CCOc1ccc2noc3c2c1C(=O)c1ccccc1-3 31.7%
CCOC(=O)c1c(C)oc2c1C(=O)c1ccccc1C2=O 6.8%
Cc1cccc(C)c1NC(=O)CN1C(=O)S/C(=C\c2cccn2-c2cccc(C(=O)O)c2)C1=O 6.97%
Cc1ccc(NC(=O)CN2C(=O)S/C(=C\c3cccn3-c3cccc(C(=O)O)c3)C2=O)cc1C -0.87%
CN1C(=O)S/C(=C/c2cccn2-c2cccc(C(=O)O)c2)C1=O 6.22%
Cc1ccccc1NC(=O)CN1C(=O)S/C(=C\c2cccn2-c2cccc(C(=O)O)c2)C1=O 31.2%
Cc1ccc(OCC(=O)N2CCOCC2)cc1C -10.7%
CCCOc1ccc(N2C(=O)CC(N3CCN(CCN=CC4=C(O)CC(C)(C)CC4=O)CC3)C2=O)cc1 (configuration not stated) 8.53%
CCOC(=O)C1CCN(C(=O)C2CCN(S(=O)(=O)c3cccc4nsnc34)CC2)CC1 -1.01%
COc1cc(C(=O)Oc2ccccc2N)cc(OC)c1OC -1.18%
O=Nc1ccc(O)c2ncccc12 25.1%
Oc1ccc(N=Nc2ccccc2C(F)(F)F)c2cccnc12 9.97%
COc1cccc(C2CC(=O)Nc3c2c(=O)n(C)c(=O)n3C)c1OC (configuration not stated) 10.5%
CC(C)Oc1ccccc1C1CC(=O)Nc2c1c(=O)n(C)c(=O)n2C (configuration not stated) 0.23%
O=C(CCCC(=O)OCC(F)(F)C(F)F)Nc1ccccc1F 0.88%
O=C(O)C1CCCCC1C(=O)Nc1nc(-c2cccs2)cs1 (configuration not stated) -11.2%
CC(=O)O[C@@H]1[C@@H](OC(C)=O)[C@H](n2ccc3cc([N+](=O)[O-])ccc32)OC[C@@H]1OC(C)=O 11.9%
CC(=O)OC1COC(n2ccc3cc([N+](=O)[O-])ccc32)C(OC(C)=O)C1OC(C)=O (configuration not stated) -8.03%
CCOc1ccc(-c2nc(CSc3nnc(N)s3)cs2)cc1 -2.32%
CC(=O)c1ccc(OC(=O)CCN2c3ccccc3Sc3ccccc32)cc1 3.97%
CN1CCN(C(=O)c2cc(-c3ccco3)on2)CC1 -6.26%
O=C(c1cc(-c2ccco2)on1)N1CCOCC1 5.5%
O=C(c1ccc(NS(=O)(=O)c2ccccc2)cc1)N1CCN(Cc2ccc3c(c2)OCO3)CC1 -2.32% and -6.24%
CCc1ccc(N(CC)C(=O)Cc2c(C(=O)O)n(C)c3ccccc23)cc1 3.87%
C=CCOC(=O)C1=C(C)N=C2SCCC(=O)N2C1c1ccc(OC(=O)c2ccco2)cc1 (configuration not stated) -4.13%
Cn1c(-c2cnn(-c3ccccc3)c2-n2cccc2)n[nH]c1=S -6.44%
CCN(CC)Cc1cc(C(C)=O)ccc1O 1.01%
CCc1oc(C(=O)O)cc1CN(CC)CC 19%
O=C(COC(=O)c1cc(=O)[nH]c2ccccc12)Nc1nccs1 0.86%
Cc1ccc(C(=O)C2=C(O)C(=O)N(c3ncccn3)C2c2ccc(Br)cc2)o1 (configuration not stated) 10.3%
Cc1ccc(C(=O)C2=C(O)C(=O)N(c3ncccn3)C2c2ccc(Cl)cc2)o1 (configuration not stated) -30.5%
Cc1ccc(-n2c(-c3ccccc3)nnc2-c2cccs2)cc1 -9.97%
O=C(CCc1ccc(S(=O)(=O)NCc2ccccc2)cc1)N1CCN(Cc2ccc3c(c2)OCO3)CC1 1.72%
COCCN1C=C2C(=O)C(C)(OC(=O)CCC(=O)OC)C(=O)C=C2C=C1C1CC1 (configuration not stated) 10.6%
CCCCC1=CC2=CC(=O)C(C)(OC(=O)CC)C(=O)C2=CN1Cc1ccccc1 (configuration not stated) 25%
COC(=O)CCC(=O)OC1(C)C(=O)C=C2C=C(C3CC3)N(CCc3ccccn3)C=C2C1=O (configuration not stated) -2.65%
CN1/C(=C\C(=O)COC(=O)c2ccco2)C(C)(C)c2ccccc21 3.26%
CCCCC1=CC2=CC(=O)C(C)(OC(=O)CC)C(=O)C2=CN1CCc1ccccn1 (configuration not stated) 21.2%
CC1(C)CC(=O)CC(C)(C)N1OC(=O)c1ccco1 0.85%
COC(=O)CCC(=O)OC1(C)C(=O)C=C2C=C(C3CC3)N(C3CCCCC3)C=C2C1=O (configuration not stated) 17.8%
COC(=O)CCC(=O)OC1(C)C(=O)C=C2C=C(C3CC3)N(c3cccc(C#N)c3)C=C2C1=O (configuration not stated) 11.9%
CCN(CC(=O)NC)S(=O)(=O)c1ccc(Br)cc1 0.33%
CCc1ccccc1NC1=NCC(=O)N1Cc1ccc(OC)cc1 -4.85%
CCCCCC(O)(c1ccc(OCC)cc1)C(CN1CCOCC1)c1ccccc1 (configuration not stated) -5.23%
